Here are results for nine compounds from PubChem BioAssay (EPA / NIEHS).

Each structure is given as a SMILES string. Inconclusive results are not listed. The source holds several records for some structures; these can differ, active in one and inactive in another. Active and inactive are the calls of the source. The calls were made as follows, unless noted: active = hit-call score of the fitted dose curve at least 0.9, where 1 is the maximum; inactive = score below 0.9.

In general, AC50 refers to the midpoint of the concentration-response curve, whichever way the signal moves.

For test [1], the target named is Oxysterols receptor LXR-beta (Homo sapiens) (UniProt P55055). Put plainly: ATG_LXRb_TRANS: Attagene TRANS-FACTORIAL HepG2 Assay for human Liver X Receptor beta (LXRb) (AID 2282981; active = hit-call score of the fitted dose curve at least 0.9, where 1 is the maximum). To be noted: HepG2 Attagene TRANS GAL4-LXRb reporter, mRNA. The procedure, abridged:
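After 24 h of chemical treatment, transfected HepG2 cells yield total RNA; reporter cDNA is PCR-amplified, FAM-labelled, HpaI-cut and run on capillary electrophoresis. Signal reflects chimeric LXRb-Gal4 activity on GAL4-UAS reporters.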

The nature of test [2]: ATG_M_06_TRANS: Attagene TRANS-FACTORIAL HepG2 Assay for M06 Transcription Factor (Internal Marker) (AID 2282983; active = hit-call score of the fitted dose curve at least 0.9, where 1 is the maximum). The note with it: HepG2 Attagene TRANS M06 internal marker reporter. In short, it runs like this: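 Multi-reporter-transfected HepG2, 24 h treatment; reporter transcripts quantified via RT-PCR, primer-extension labelling and CE. DMSO-normalized gain-of-signal fit.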

The target of test [3] is Transcriptional activator Myb (Homo sapiens) (UniProt P10242). Kind of test: ATG_Myb_CIS: Attagene CIS-FACTORIAL HepG2 Assay for human Myeloblastosis (Myb) Proto-Oncogene Transcription Factor (AID 2282986). To be noted: HepG2 Attagene CIS-FACTORIAL Myb reporter transcription; actives raise or lower the signal. The procedure, abridged:
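After 24 h of compound dosing, total RNA from transfected HepG2 cells is reverse-transcribed and the reporter sequences amplified, labeled and separated by capillary electrophoresis. Values come from bidirectional fitting against DMSO.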

Test [4] addresses Nuclear respiratory factor 1 (Homo sapiens) (UniProt Q16656). Put plainly: ATG_NRF1_CIS: Attagene CIS-FACTORIAL HepG2 Assay for human Nuclear Respiratory Factor 1 (NRF1) Orphan Gene (AID 2282987). The note with it: HepG2 NRF1 cis-element reporter, Attagene multiplex; actives raise or lower the signal. In short, it runs like this: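 Measured: fluorescent reporter-specific RT-PCR products from transfected HepG2 cells, separated by capillary electrophoresis. Exposure lasted 24 h. Analysis used bidirectional curve fitting with DMSO as negative control.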

The target of test [5] is Myc proto-oncogene protein (Homo sapiens) (UniProt P01106). Kind of test: ATG_Myc_CIS: Attagene CIS-FACTORIAL HepG2 Assay for human Myelocytomatosis (Myc) Proto-Oncogene Transcription Factor (AID 2282990). The note with it: HepG2, Attagene cis-reporter transcription factor activity; actives raise or lower the signal. In short, it runs like this:
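Cells of the HepG2 human liver line bear multiple cis-driven reporter transcription units. Reporter mRNA after 24 h exposure is reverse-transcribed, amplified, labelled and resolved by capillary electrophoresis, with gain- or loss-of-signal fitting relative to DMSO.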

A short description of test [6]: ATG_NF_kB_CIS: Attagene CIS-FACTORIAL HepG2 Assay for human Nuclear Factor Kappa B (NF-kB) (AID 2282991). To be noted: HepG2 Attagene cis-factorial NF-kB reporter mRNA; actives raise or lower the signal. The procedure, abridged:
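Fluorescence of labelled RT-PCR products separated by capillary electrophoresis gives reporter mRNA levels from transfected HepG2 cells exposed 24 h; values are fitted in both directions relative to DMSO.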

Test [7] is described as follows: ATG_NRF2_ARE_CIS: Attagene CIS-FACTORIAL HepG2 Assay for human Nuclear Factor Erythroid 2 Related Factor 2 (NFR2) response to Antioxidant Response Elements (ARE) (AID 2282992). To be noted: HepG2 Attagene ARE/NRF2 reporter, transcription factor activity; actives raise or lower the signal. In short, it runs like this: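 Using transiently transfected HepG2 cells exposed for 24 h, reporter mRNA levels were determined by RT-PCR with fluorescent primer extension and capillary electrophoresis, analysed for gain or loss of signal against DMSO.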

Test [8] is described as follows: ATG_Oct_MLP_CIS: Attagene CIS-FACTORIAL HepG2 Assay for human Octamer-Binding Transcription Factor (Oct) (AID 2282993). The note with it: HepG2 Attagene cis-factorial Oct reporter, mRNA; actives raise or lower the signal. The procedure, abridged:
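Readout is reporter transcript level from RT-PCR with fluorescent primer extension and capillary electrophoresis, fitted in both directions against DMSO. Transfected HepG2 reporter units report endogenous factor activity after 24 h dosing.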

In test [9] the target is Cellular tumor antigen p53 (Homo sapiens) (UniProt P04637). Put plainly: ATG_p53_CIS: Attagene CIS-FACTORIAL HepG2 Assay for human p53 Transcription Factor (AID 2282994). To be noted: HepG2 p53 cis-element reporter, Attagene mRNA; actives raise or lower the signal. The procedure, abridged:
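In HepG2 cells, reporter transcription units under cis-regulatory promoters were transiently introduced. Following 24 h treatment, RNA was processed to labelled, digested cDNA fragments read by capillary electrophoresis; fitting was bidirectional versus DMSO.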

Test [10] has as its target human Peroxisome Proliferator-activated Receptor alpha (PPARa), PPARA (gene 5465) (UniProt Q07869). Kind of test: ATG_PPARa_TRANS: Attagene TRANS-FACTORIAL HepG2 Assay for human Peroxisome Proliferator-activated Receptor alpha (PPARa) (AID 2283001; active = hit-call score of the fitted dose curve at least 0.9, where 1 is the maximum;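 as to AC50: potency for gain of reporter signal over DMSO so agonist or activator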). The procedure, abridged:
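Transfected HepG2 cells treated with test chemical for 24 h. RNA isolated, reverse-transcribed with oligo(dT), PCR-amplified, FAM-labelled and HpaI-digested. Fragments sized by capillary electrophoresis; gain-of-signal fit relative to DMSO.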

For test [11], the target named is human Peroxisome Proliferator-activated Receptor delta (PPARd), PPARD (gene 5467) (UniProt Q03181). Put plainly: ATG_PPARd_TRANS: Attagene TRANS-FACTORIAL HepG2 Assay for human Peroxisome Proliferator-activated Receptor delta (PPARd) (AID 2283002; active = hit-call score of the fitted dose curve at least 0.9, where 1 is the maximum). The procedure, abridged: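 Cell-based TRANS reporter: HepG2, transient MRTU transfection, 24 h exposure. Readout = reporter mRNA (RT-PCR/CE, 6-FAM). Gain-of-signal fit vs DMSO control.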

Test [12] can be described thus: ATG_M_32_TRANS: Attagene TRANS-FACTORIAL HepG2 Assay for M32 Transcription Factor (Internal Marker) (AID 2282984; active = hit-call score of the fitted dose curve at least 0.9, where 1 is the maximum;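 also: transcript level of a background control reporter unit measured by RT-PCR and capillary electrophoresis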). The note with it: HepG2 Attagene TRANS M32 internal marker reporter. In short, it runs like this:
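Cell-based TRANS-format assay in HepG2: exogenous chimeric GAL4 reporter units transiently expressed, compounds applied 24 h. Reporter mRNA detected by RT-PCR plus capillary electrophoresis; this readout is an internal background marker.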

Test [13] addresses Nuclear receptor subfamily 4 group A member 2 (Homo sapiens) (UniProt P43354). Kind of test: ATG_NURR1_TRANS: Attagene TRANS-FACTORIAL HepG2 Assay for human Nuclear Receptor Related Protein 1 (NURR1) (AID 2282985; active = hit-call score of the fitted dose curve at least 0.9, where 1 is the maximum). The note with it: HepG2 Attagene TRANS reporter, mRNA readout. In short, it runs like this: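 Measures transcriptional activation by an exogenous NR-Gal4 chimera in transfected HepG2 liver cells. After 24 h, reporter RNA is reverse-transcribed, amplified and resolved by capillary electrophoresis; DMSO defines baseline.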

The nature of test [14]: ATG_NFI_CIS: Attagene CIS-FACTORIAL HepG2 Assay for human Nuclear Factor I (NFI) (AID 2282989). The note with it: HepG2 cis-regulatory reporter, NFI response element transcription; actives raise or lower the signal. The procedure, abridged:
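Reporter transcripts were measured by RT-PCR with fluorescent primer extension and capillary electrophoresis 24 h post-treatment. HepG2 cells carried transiently transfected cis-regulated reporter constructs reporting endogenous factor activity; gain or loss fitted against DMSO baseline.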

Test [15] in a line: BSK_3C_TissueFactor: BioMAP Diversity Plus: 3C Assay for Tissue Factor Biomarker Activity (AID 2282997). To be noted: BioMAP 3C HUVEC, tissue factor biomarker readout; actives raise or lower the signal. The procedure, abridged: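 In this endothelial system, HUVEC are treated for 24 h and Tissue Factor is assessed by ELISA, normalised to DMSO.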
Test [16] can be described thus: BSK_3C_uPAR: BioMAP Diversity Plus: 3C Assay for Urokinase-type plasminogen activator receptor (uPAR) Biomarker Activity (AID 2282998). To be noted: BioMAP 3C HUVEC, uPAR biomarker ELISA; actives raise or lower the signal. The procedure, abridged: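 Cell-surface uPAR on HUVEC (3C system) read by ELISA at 24 h post-treatment, with DMSO as baseline and fitting in both directions. Parallel cultures stained with SRB to flag overt cytotoxicity.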
Background: In an ELISA, binding on a coated surface is turned into a signal by an enzyme label.

The nature of test [17]: BSK_3C_VCAM1: BioMAP Diversity Plus: 3C Assay for Vascular cell adhesion molecule 1 (VCAM1) Biomarker Activity (AID 2282999). The note with it: BioMAP 3C HUVEC, VCAM1 ELISA, cytokine-stimulated; actives raise or lower the signal. In short, it runs like this: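 Activity fitted in both directions relative to DMSO, with ELISA measurement of the surface marker on primary HUVEC (3C) at 24 h post-treatment; parallel SRB staining (0.1% SRB, TCA-fixed, 560 nm) flagged overt cytotoxicity.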

Test [18] can be described thus: BSK_4H_Eotaxin3: BioMAP Diversity Plus: 4H Assay for Eotaxin 3 Biomarker Activity (AID 2283000).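 As to outcome: CCL26 protein level quantified by ELISA in parallel with SRB cytotoxicity check.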 To be noted: primary human endothelial cells (HUVEC); actives raise or lower the signal. The procedure, abridged:
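ELISA quantitation of CCL26 (Eotaxin-3) protein from chemically dosed human vascular endothelial cells at 24 h; increases and decreases both scored relative to DMSO-treated baseline.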

The target in test [19] is Hepatocyte nuclear factor 4-alpha (Homo sapiens) (UniProt P41235). Put plainly: ATG_HNF4a_TRANS: Attagene TRANS-FACTORIAL HepG2 Assay for human Hepatocyte Nuclear Factor 4 alpha (HNF4a) (AID 2282982; active = hit-call score of the fitted dose curve at least 0.9, where 1 is the maximum). The note with it: HepG2 HNF4a transactivation reporter, mRNA readout. In short, it runs like this: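 Multiplexed reporter assay: transfected HepG2, 24 h exposure, total RNA → oligo(dT) RT → PCR → 6-FAM extension → HpaI digest → CE fluorescence. DMSO = negative control.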
Sequence of Hepatocyte nuclear factor 4-alpha (Homo sapiens) (P41235 whole entry, looked up): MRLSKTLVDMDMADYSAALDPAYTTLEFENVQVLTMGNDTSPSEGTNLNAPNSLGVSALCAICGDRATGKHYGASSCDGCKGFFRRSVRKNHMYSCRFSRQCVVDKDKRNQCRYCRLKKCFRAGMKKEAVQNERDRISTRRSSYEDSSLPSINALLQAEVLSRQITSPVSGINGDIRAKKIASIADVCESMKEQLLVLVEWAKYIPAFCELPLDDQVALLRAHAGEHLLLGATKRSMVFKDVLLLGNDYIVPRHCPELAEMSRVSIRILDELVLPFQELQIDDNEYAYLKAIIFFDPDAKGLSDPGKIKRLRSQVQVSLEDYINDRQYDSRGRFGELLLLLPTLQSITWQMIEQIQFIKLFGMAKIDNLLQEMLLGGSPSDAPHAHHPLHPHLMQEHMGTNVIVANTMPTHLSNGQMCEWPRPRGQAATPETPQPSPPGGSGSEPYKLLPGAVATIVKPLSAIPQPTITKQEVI

Sequence of human Peroxisome Proliferator-activated Receptor alpha (PPARa), PPARA (gene 5465) (Q07869 whole entry, looked up, the tested form may be a part): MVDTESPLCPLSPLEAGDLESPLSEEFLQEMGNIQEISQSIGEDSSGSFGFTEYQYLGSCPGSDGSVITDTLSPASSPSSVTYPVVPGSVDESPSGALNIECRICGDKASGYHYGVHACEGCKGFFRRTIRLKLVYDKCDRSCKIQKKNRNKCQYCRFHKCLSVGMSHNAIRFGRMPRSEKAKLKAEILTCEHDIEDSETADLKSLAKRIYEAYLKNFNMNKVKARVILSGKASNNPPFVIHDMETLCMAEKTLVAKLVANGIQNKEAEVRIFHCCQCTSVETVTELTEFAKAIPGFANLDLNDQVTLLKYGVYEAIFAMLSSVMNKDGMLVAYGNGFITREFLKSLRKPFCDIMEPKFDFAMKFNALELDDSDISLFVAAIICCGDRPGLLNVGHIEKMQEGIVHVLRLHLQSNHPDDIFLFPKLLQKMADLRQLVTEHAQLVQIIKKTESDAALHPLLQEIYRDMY
Sequence of human Peroxisome Proliferator-activated Receptor delta (PPARd), PPARD (gene 5467) (Q03181 whole entry, looked up): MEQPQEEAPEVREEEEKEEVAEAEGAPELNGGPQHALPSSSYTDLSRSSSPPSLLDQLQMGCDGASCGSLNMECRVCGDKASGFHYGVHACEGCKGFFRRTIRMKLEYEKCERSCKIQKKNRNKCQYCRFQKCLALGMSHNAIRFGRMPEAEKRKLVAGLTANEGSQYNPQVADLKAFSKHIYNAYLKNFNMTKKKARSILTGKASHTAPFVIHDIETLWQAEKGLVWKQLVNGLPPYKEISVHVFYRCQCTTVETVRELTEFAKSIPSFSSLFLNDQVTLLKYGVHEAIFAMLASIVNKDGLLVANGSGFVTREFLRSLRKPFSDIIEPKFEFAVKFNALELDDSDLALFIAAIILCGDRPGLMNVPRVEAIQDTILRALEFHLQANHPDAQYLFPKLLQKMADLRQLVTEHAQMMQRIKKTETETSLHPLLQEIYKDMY
Sequence of Cellular tumor antigen p53 (Homo sapiens) (P04637 whole entry, looked up, the tested form may be a part): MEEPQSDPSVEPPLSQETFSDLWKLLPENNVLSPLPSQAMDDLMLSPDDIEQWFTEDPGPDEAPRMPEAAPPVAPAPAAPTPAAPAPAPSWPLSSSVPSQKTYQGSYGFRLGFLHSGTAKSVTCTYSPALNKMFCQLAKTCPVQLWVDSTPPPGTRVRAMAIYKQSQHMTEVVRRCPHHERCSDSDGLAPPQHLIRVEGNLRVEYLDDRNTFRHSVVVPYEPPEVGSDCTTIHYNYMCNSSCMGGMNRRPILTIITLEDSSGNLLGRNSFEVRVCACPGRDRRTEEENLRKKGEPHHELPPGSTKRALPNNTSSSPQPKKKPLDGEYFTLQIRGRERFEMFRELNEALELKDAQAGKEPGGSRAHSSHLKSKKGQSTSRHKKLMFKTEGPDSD
Sequence of Myc proto-oncogene protein (Homo sapiens) (P01106 whole entry, looked up): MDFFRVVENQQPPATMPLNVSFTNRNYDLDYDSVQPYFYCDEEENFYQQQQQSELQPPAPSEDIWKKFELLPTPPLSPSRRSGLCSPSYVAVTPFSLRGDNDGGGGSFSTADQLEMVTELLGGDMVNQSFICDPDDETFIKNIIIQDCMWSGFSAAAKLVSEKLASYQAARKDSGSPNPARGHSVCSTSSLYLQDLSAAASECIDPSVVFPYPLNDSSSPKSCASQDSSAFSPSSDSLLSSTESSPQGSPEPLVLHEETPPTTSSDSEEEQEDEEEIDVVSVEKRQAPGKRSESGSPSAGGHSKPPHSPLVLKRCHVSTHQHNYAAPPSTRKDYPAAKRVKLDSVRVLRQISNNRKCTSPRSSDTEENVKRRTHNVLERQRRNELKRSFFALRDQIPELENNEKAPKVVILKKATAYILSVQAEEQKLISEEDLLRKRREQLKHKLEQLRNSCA
Sequence of Nuclear receptor subfamily 4 group A member 2 (Homo sapiens) (P43354 whole entry, looked up, the tested form may be a part): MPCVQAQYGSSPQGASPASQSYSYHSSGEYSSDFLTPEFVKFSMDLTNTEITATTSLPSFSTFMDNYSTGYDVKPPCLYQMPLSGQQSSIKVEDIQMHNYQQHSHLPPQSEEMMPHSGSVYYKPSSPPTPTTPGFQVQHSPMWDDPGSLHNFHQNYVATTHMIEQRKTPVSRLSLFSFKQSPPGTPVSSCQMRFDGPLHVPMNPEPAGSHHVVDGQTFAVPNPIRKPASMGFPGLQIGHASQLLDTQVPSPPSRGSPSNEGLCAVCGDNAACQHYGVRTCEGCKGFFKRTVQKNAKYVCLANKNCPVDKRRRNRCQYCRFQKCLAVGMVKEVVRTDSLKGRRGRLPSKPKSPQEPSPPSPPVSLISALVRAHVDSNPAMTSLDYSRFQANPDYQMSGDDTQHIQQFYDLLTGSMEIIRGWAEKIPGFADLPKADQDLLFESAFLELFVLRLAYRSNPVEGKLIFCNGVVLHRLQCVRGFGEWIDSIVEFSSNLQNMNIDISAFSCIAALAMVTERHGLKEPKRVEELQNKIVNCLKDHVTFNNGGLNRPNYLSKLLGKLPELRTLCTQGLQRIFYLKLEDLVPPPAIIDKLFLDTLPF
Sequence of Transcriptional activator Myb (Homo sapiens) (P10242 whole entry, looked up): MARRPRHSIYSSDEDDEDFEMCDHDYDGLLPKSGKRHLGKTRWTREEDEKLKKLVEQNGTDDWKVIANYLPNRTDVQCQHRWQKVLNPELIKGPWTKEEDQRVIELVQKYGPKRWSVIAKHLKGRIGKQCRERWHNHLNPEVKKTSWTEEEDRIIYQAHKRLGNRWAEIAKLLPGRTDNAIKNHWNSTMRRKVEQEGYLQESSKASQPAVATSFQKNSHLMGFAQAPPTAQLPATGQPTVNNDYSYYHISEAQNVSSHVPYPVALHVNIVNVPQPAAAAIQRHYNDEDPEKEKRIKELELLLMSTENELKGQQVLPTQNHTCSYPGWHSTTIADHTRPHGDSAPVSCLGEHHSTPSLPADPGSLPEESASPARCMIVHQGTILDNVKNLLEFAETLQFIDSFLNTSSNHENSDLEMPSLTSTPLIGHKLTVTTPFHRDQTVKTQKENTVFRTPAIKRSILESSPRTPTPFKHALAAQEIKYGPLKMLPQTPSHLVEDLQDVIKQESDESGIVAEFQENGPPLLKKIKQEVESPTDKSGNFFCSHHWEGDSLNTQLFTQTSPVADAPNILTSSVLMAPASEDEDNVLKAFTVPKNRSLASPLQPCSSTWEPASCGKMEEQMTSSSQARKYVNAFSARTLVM
Sequence of Oxysterols receptor LXR-beta (Homo sapiens) (P55055 whole entry, looked up, the tested form may be a part): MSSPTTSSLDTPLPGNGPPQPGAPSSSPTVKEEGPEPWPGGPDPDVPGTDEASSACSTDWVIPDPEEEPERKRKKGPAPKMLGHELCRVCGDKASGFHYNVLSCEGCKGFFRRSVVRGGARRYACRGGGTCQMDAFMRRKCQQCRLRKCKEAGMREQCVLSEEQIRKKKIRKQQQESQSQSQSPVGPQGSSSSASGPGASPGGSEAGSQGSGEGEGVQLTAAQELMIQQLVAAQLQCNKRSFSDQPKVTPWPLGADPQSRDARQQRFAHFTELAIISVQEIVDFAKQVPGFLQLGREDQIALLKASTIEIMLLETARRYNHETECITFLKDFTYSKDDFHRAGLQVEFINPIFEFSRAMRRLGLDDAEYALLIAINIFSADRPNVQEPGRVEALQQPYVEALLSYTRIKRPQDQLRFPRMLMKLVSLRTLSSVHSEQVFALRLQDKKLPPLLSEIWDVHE
Sequence of Nuclear respiratory factor 1 (Homo sapiens) (Q16656 whole entry, looked up): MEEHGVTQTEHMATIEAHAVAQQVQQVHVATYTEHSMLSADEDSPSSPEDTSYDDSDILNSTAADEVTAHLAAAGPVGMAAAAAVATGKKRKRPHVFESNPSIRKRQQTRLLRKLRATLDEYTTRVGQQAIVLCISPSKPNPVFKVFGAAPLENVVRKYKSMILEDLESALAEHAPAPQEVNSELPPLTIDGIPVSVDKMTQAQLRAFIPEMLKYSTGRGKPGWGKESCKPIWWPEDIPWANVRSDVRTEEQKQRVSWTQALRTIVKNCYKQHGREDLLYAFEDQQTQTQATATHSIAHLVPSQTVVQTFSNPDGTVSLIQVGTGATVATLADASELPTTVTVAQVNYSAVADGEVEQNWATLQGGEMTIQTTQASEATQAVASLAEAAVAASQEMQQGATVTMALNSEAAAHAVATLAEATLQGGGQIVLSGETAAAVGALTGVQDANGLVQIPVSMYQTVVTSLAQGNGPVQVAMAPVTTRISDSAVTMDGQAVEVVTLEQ

Regarding `CC1COCc2cc3c(cc21)C(C)(C)C(C)C3(C)C` (centres undefined), the call in test [1], in [2], in [4], in test [8], in [9] and in [10] was inactive. In test [11], the compound was called inactive. Moreover, the half-maximal activity concentration (AC50) is 162 µM (active) in test [3], 120 µM (active) in test [5], 166 µM (active) in test [6] and 41.2 µM (active) in test [7].
Turning to `Cc1[nH]nc2c1N=C(c1ccccc1Cl)c1cc([N+](=O)[O-])ccc1N2`, the call in test [1], in test [2], in test [12], in test [13], in test [3] and in test [10] was inactive. In addition, in [11], the call was inactive. For the same compound, the AC50 is 1.16 µM (active) in [4]; 0.554 µM (active) in test [14]; 0.353 µM (active) in [5]; 19.8 µM (active) in test [7]; 3.97 µM (active) in test [15]; 4.73 µM (active) in test [16]. In addition, the AC50 in [17] was 3.03 µM (active); in test [18], 1.4 µM (active).
Consider `CCC(C)c1nccnc1OC` (centres undefined), for which the result in test [1], in [2], in test [12], in [3], in test [4] and in [14] was inactive. For the same compound, the outcome in [5], in test [7], in test [8], in test [9] and in test [10] was inactive.
Take `CCCCCCCCC(C)=O`: the outcome in test [1], in test [3], in test [4], in test [14], in test [5] and in test [6] was inactive. Further, the compound was called inactive in test [7], in test [8], in test [9] and in test [11].
Take `OCC(CO)(CBr)CBr`: the outcome in [1], in test [19], in test [12], in test [3], in test [4] and in [14] was inactive. The result in test [5], in test [6], in test [7], in test [15], in [16] and in test [17] was inactive. Moreover, the outcome in test [18] was inactive.
Turning to `CCCCCCCCCCCC(=O)O`, the compound was classed as inactive in test [1], in test [2], in test [12], in [13], in test [3] and in test [4]. The call in [14], in test [5], in [7], in [8], in test [10] and in test [11] was inactive. For the same compound, the figures for the AC50 in [7] and in test [8] were 100 µM (active) and 90.6 µM (active), respectively.
Regarding `FC(F)(F)C(F)(F)C(F)(F)C(F)(F)I`, the compound was classed as inactive in test [1], in [2], in test [12], in test [3], in test [4] and in test [14]. Further, the result in test [5], in test [6], in [7], in test [8], in [9] and in test [10] was inactive. In addition, in [11], the compound was classed as inactive.
For the compound `CCCCCCCCCCCCOC(=O)c1cc(O)c(O)c(O)c1`, the compound was classed as inactive in test [1], in [19], in test [12], in test [3], in [4] and in test [14]. Also, the outcome in test [5], in test [6] and in test [9] was inactive. Besides, the AC50 in [7] was 2.95 µM (active); in test [10], 43.9 µM (active).
For `FC(OC(F)(F)C(F)(F)C(F)(F)F)C(F)(F)F` (centres undefined), the result in [1], in test [2], in test [3], in [4], in test [14] and in [5] was inactive. Besides, the result in [6], in [7], in test [8], in [9] and in test [11] was inactive.
